Screens: PubChem BioAssay, National Center for Advancing Translational Sciences (NCATS)
Shown is part of a subset that was picked to be rich in hits.
FBPA Giardia inh = blocks Giardia fructose-bisphosphate aldolase activity | A8B2U2 | purified Giardia FBPA | Potency, µM (doses to about 59.6 µM), without a hit: at the top dose activity, negative = inhibition, hits mostly inhibitors | hit rate 0.71% among 290,000; also: nearly all actives have a fitted effect of over 55% in size
Target sequence (A8B2U2 whole entry, looked up): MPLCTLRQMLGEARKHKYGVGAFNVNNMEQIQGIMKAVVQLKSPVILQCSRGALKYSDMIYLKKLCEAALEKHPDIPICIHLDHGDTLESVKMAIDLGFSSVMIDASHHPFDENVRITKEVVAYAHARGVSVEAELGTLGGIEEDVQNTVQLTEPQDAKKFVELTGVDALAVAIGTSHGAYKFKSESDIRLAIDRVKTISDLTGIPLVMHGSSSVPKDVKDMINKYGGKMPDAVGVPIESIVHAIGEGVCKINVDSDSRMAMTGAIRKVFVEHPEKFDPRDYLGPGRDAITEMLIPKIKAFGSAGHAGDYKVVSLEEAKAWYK
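40 nM FBPA preincubated 10 min at RT with compound (up to 57.5 uM final), then substrate plus GAPDH/TPI/NAD/arsenate coupling and diaphorase/resazurin added. Fluorescence read after 20 min at RT, 525/598 nm.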
Cruzain Triton = blocks cruzain activity in presence of Triton detergent; P25779; purified cruzain, Z-FR-AMC fluorescence, 0.01% Triton; Potency, µM, inactives show max response, negative = inhibition, actives largely listed as inhibitors; hit rate 0.43% among 200,000; AID 1478;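 also: plate controls were neutral wells for no effect and buffer without enzyme for full effect; nearly all actives have a fitted effect of over 40% in size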
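Enzyme 1.5 nM, Z-FR-AMC 2 uM, NaOAc 100 mM pH 5.5, DTT 5 mM, Triton X-100 0.01%; 15 min RT compound preincubation; kinetic ex360/em450, 60 s delta.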
Cruzain noTriton = cruzain (T. cruzi) inhibition without detergent | purified cruzain, Z-FR-AMC fluorescence, no detergent | Potency, µM, without a hit: max response, negative = inhibition, hits mostly inhibitors | hit rate 2.3% among 200,000;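 also: plate controls were enzyme without inhibitor for no effect and buffer without enzyme for full effect; nearly all actives have a fitted effect of over 40% in size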
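Purified cruzain at 1.5 nM, pre-incubated 15 min with compound at room temperature in 100 mM sodium acetate pH 5.5, 5 mM DTT, 0.00005% Triton X-100. Reaction started with 2 uM Z-FR-AMC; AMC fluorescence increase over 60 s gives rate.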
Starred values were filed as active, the others as inactive; ? = inconclusive; · = no result given; [ ] = another dose, or the depositor's remark. Calls follow the shape of the dose curve; as a rule, active = well fitted curve in the direction sought with a large enough effect; inconclusive = small, poorly fitted or top-dose-only effect, or another doubt; inactive = no such curve, though single readings can be large; an effect the other way counts as inactive or inconclusive. Unless noted, % is scaled to controls: 0 for no effect and ±100 for the full control effect; potency is read from the fitted curve at half-maximal effect.

SMILES	FBPA Giardia inh	Cruzain Triton	Cruzain noTriton
Cc1ccc(NC(=S)NC(NC(=O)c2ccco2)C(Cl)(Cl)Cl)cc1 (stereo not given)	-4%	4.5µM*	15%
O=[N+]([O-])c1cccc2ccc(/C=C/c3ccc(Cl)cc3)nc12	-2%	-5%	10µM*
COC(=O)CSc1nc(N)c(C#N)c(-c2ccc(O)cc2)c1C#N	-4%	·	·
Cc1cccc(CNC(=O)Cn2ccc3cc(S(=O)(=O)N4CCC(C)CC4)ccc32)c1	·	-10%	-11%
COC(=O)c1ccc(C2c3c(-c4ccc(Br)cc4)n[nH]c3C(=O)N2c2ccc(Cl)cc2)cc1 (stereo not given)	·	-1%	16µM*
CCOC(=O)CCc1c(C)n[nH]c1C	2%	·	·
CCOc1ccc(C(=O)c2c(N)c(-c3nc(-c4ccc5c(c4)OCO5)cs3)c3ccccn23)cc1	·	-2%	-19%
O=C(Cc1ccccc1)Nc1ccccc1N1CCN(c2ccccc2)CC1	-2%	-3%	-22%
COc1cccc(CS(=O)(=O)c2nnnn2-c2ccc(F)cc2Br)c1	0%	2%	0%
CCOc1cc(/C=N\Nc2ccc([N+](=O)[O-])cc2)ccc1OCC(=O)Nc1ccc(C)c(C)c1	8%	5%	?
COc1ccccc1Oc1ccc2c(c1)C(=O)N(CC(=O)O)C2=O	15%	·	·
CCC1=C(OC(=O)N(CC)CC)N2C(=O)OC(=NCCOC)[C@]2(C)[C@H]2C1=CC[C@H]1C(=O)N(CC(=O)OC)C(=O)[C@H]12	-6%	3%	?
COc1cccc(NC(=S)Nc2cccnc2)c1	-9%	1%	13%
COc1cc(/C=N/NC(=O)c2cc(-c3cccn3C)n[nH]2)cc(OC)c1OC	0%	-2%	6%
CN1CCc2c(sc(/N=C/c3cc(Cl)ccc3O)c2C#N)C1	-13%	·	·
O=C(NC(=S)Nn1cnc2c(cnn2-c2ccccc2)c1=O)c1ccc(Oc2ccccc2)cc1	9%	-2%	25µM*
O=C(Oc1nsnc1N1CCOCC1)N(c1ccccc1)c1ccccc1	5%	2%	2%
Nc1nc2ccccc2n1CCOc1ccc(Br)cc1	-5%	·	·
COc1ccc(-c2nc3cnc(N4CCN(C)CC4)nc3n(-c3ccc(OC)cc3)c2=O)cc1	-22%	3%	-6%
O=C(NCCCc1nc2ccccc2n1Cc1cccc(Cl)c1)c1ccco1	·	-9%	-9%
O=C(O)c1ccc(N/N=C/c2ccc(-c3ccc(Br)cc3)o2)cc1	-3%	·	·
Cc1sc(NC(=O)C2CCCC2)c(C#N)c1C	-19%	-18%	-17%
COc1ccc2cc(-c3ccccc3)c(=O)oc2c1	8%	·	·
NC(=O)c1ccc(NC(=O)COC(=O)c2c3c(nc4ccccc24)/C(=C\c2cccs2)CCC3)cc1	-9%	-2%	?
Cc1ccc(C2CC(=O)Oc3cc(O)ccc32)cc1 (stereo not given)	9%[89.2 µM]	-3%	-1%
SMILES	FBPA Giardia inh	Cruzain Triton	Cruzain noTriton
CC(C)N1CCN(c2ccc(C(=O)c3c(-c4ccc(O)cc4)sc4cc(O)ccc34)cc2)CC1	5%	·	·
COc1cccc(C(=O)NCC(=O)OCC(=O)Nc2cc(OC)c([N+](=O)[O-])cc2C)c1	11%	22µM*	?
Cc1ccccc1Nc1c(-c2ccc(Br)cc2O)nc2sccn12	·	-4%	20µM*
CCOC(=O)c1c(S(=O)(=O)NCC(=O)Nc2cccc(SC)c2)c(C)n(C)c1C	·	2%	13%
C1CCCNCC1	·	11%	-9%
COc1cccc(N2CCN(C(=O)c3cnc4c(-c5ccccc5)c(C)nn4c3C)CC2)c1	·	-10%	?
Cc1cc(C(=O)CN2C(=O)NC3(CCCCC3C)C2=O)c(C)n1Cc1cccs1 (stereo not given)	-1%	-4%	32µM*
CCn1c2ccccc2c2cc(NC(=O)C(C)Oc3ccc(OC)cc3)ccc21 (stereo not given)	0%	0%	25µM*
S=C(Nc1ccccc1)Nc1nc2ccccc2n1CCOc1ccc(Br)cc1	-15%	3%	7.9µM*
O=C(COc1ccc(Cl)cc1)N(Cc1ccccc1)c1nc(-c2ccccc2)cs1	4%	4%	10µM*
COc1cccc(Nc2sc(C(=O)c3ccc4c(c3)OCO4)c(N)c2S(=O)(=O)c2ccccc2)c1	·	-1%	7.9µM*
O=C1NCCCC2c3cc(O)c4ccccc4c3OC12N1CCCCC1 (stereo not given)	0.56µM*	-9%	21%
